Hits are enriched below; roughly 2.2% of the tested compounds scored in any of these assays.
Myeloid diff MLP = compounds promoting myeloid differentiation. ER-HoxA9 myeloid progenitors, lysozyme-GFP differentiation, flow cytometry. calls only at 10 µM. 1% of 360,000 active;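 active = normalized GFP-positive differentiation at or above the plate's own cutoff, the solvent-only control mean plus 3 SD; inconclusive = no clear call, values can overlap the other calls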;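 also: cells exposed to compound for four days before flow analysis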
ABCB6 inh 2 = blocks the human ABCB6 transporter; Q9NP58; K562-ABCB6 porphyrin accumulation, flow cytometry, 1 h; hits give low values; fluorescence ratio to DMSO, % at 10 µM; 0.19% of 360,000 active; AID 602162;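 active = fluorescence ratio to DMSO below 75%, the collection mean minus 3 SD; inconclusive = too few cells collected in the well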;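 also: signal is porphyrin accumulated inside mitochondria; lower ratio means ABCB6 inhibition with less porphyrin fluorescence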
Target sequence (Q9NP58 whole entry, looked up): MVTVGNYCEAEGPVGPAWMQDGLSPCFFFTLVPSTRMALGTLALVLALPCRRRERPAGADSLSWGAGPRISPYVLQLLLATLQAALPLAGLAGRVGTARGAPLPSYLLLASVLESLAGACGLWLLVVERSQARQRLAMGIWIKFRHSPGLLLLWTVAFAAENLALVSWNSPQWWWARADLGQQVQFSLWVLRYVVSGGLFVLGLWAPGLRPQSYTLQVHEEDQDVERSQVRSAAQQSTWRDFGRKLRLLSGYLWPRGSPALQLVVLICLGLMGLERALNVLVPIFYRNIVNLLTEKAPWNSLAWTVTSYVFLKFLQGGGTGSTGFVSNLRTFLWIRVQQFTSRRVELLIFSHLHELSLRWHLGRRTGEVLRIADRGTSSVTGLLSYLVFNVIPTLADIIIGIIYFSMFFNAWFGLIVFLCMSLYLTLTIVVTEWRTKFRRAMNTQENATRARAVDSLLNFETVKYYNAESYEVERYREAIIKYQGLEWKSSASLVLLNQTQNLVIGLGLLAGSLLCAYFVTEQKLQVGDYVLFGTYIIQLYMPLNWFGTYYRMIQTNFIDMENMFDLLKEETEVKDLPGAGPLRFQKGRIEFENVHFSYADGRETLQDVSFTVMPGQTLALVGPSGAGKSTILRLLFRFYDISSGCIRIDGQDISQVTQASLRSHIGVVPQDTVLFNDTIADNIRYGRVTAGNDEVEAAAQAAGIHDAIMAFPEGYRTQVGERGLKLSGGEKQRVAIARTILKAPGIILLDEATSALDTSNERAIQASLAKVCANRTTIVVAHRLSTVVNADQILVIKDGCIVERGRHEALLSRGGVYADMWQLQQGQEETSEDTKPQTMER
hiPSC survival = increases survival of single human iPS cells. hiPSC single-cell survival, ATPlite luminescence; 100% = ROCK inhibitor wells, 0% = DMSO. survival enhancement, % at 20 µM. 0.044% of 360,000 active; in the data active = survival enhancement above about 18%;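 also: cells exposed to compounds for 16 hours before the ATP read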
beta cell repl = inducers of beta-cell replication in MIN6 cells; MIN6 cells proliferation, ATPlite luminescence, 48 h; cells starved in 0.2% serum; 100% = growth in 10% serum; proliferation, % at 10 µM; 0.29% of 330,000 active;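 active = compounds whose signal lies at least 3.5 SD above the mean of all wells on their plate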
Cardio protect = protects H9c2 cardiomyocytes from peroxide injury | 0.63% of 360,000 active | H2O2 injury protection, ATPLite, 2 h | protection from H2O2 cell death, % at 20 µM | AID 588492;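 active = compounds giving at least 50% protection of heart cells from peroxide-induced death in the single-dose screen, raw or plate-pattern-corrected value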
Large screens that a line does not name were inactive.

Clc1nc2sccn2c1/C=N/n1cnc2ccccc21	Cardio protect 66
O=C(COC(=O)c1cccc(S(=O)(=O)N2CCc3ccccc3C2)c1)NCc1ccco1	none
O=C(CCN1C(=O)C2C3CCC(C3)C2C1=O)OCC(=O)c1ccccc1 (centres undefined)	none
O=C(CCl)Nc1cccc(Oc2cnccn2)c1	ABCB6 inh 2 7.0
CSc1nsc(/C=C/Nc2cccc(Cl)c2)c1C#N	Myeloid diff MLP active
CCCCn1c(NC(=O)c2ccc(Br)o2)c(S(=O)(=O)c2ccccc2)c2nc3ccccc3nc21	none
CCCCS(=O)(=O)/C=C/[C@H]1[C@H](S(=O)(=O)CCCC)[C@H]2C=C[C@@H]1C2	none
Oc1ccc(/C=N/Nc2nc(N3CCCC3)nc(N3CCCC3)n2)cc1O	Cardio protect 76
Cc1nnc2ccc(-c3cccc(NC(=O)c4ccc(Cl)nc4)c3)nn12	Cardio protect 63
C#CCSc1nnc(-c2cccc3ccccc23)o1	Myeloid diff MLP active
CCN=C1S/C(=C\c2cn(CC(=O)NCCOC)c3ccccc23)C(=O)N1CC	none
CN(c1ccccc1)S(=O)(=O)c1cccc(NC(=O)C2CCCO2)c1 (centres undefined)	none
CCc1nnc(NC(=O)CSc2nccn2-c2cccc(C)c2)s1	Myeloid diff MLP active
CS(=O)(=O)c1ccc(C(=O)NNC(=O)c2cc(-c3ccccc3)n[nH]2)cc1	none
CSc1nsc(/C=C/Nc2ccc(Cl)cc2)c1C#N	Myeloid diff MLP active
COc1ccc(N(CC(=O)Nc2c(C)n(C)n(-c3ccccc3)c2=O)S(=O)(=O)c2ccc(F)cc2)cc1	none
Cc1ccc(C)c(S(=O)(=O)NCc2ccc(C(=O)N3CCN(C)CC3)cc2)c1	none
CCCN1C(=O)/C(=C/c2ccc(N3CCCC3)c(C)c2)NC1=S	Myeloid diff MLP active
CCc1ccc2nc(SCC(=O)N3CC(=O)Nc4ccccc43)c(C#N)cc2c1	Myeloid diff MLP active
Nc1c(C(=O)Nc2nccs2)sc2nc(-c3cccs3)cc(C(F)(F)F)c12	Myeloid diff MLP active
CCOC(=O)c1ccc(NC(=O)c2sc3nc4n(c(=O)c3c2C)CCC4)cc1	Myeloid diff MLP inconclusive
O=C1c2[nH]nc(-c3ccccc3O)c2C(c2ccccc2)N1Cc1ccco1 (centres undefined)	Myeloid diff MLP active
COc1ccc(NC(=O)CCSc2ccc(C)cc2)cc1	none
Cc1ccccc1-n1c(SCC(=O)c2c(N)n(C)c(=O)n(C)c2=O)nc2sc3c(c2c1=O)CCCC3	Myeloid diff MLP active
O=C(CN1CCOCC1)N/N=C/C=C/c1ccccc1	beta cell repl 8.9
CCCc1ccc(-c2cc(C(=O)N3CCN(c4ccccn4)CC3)c3ccccc3n2)cc1	none
CCOC(=O)N1CCN(S(=O)(=O)c2cc(C)c(C)cc2C)CC1	none
CC(C)(C)NC(=O)c1cc(NC(=O)c2cccs2)cc(NC(=O)c2cccs2)c1	Cardio protect 63
Cc1cc(C)c2[nH]c(C)c(CN3CCCCCC3)c(=O)c2c1	Myeloid diff MLP active
O=C(c1ccco1)N1CCN(C(=O)c2cc(-c3ccncc3)nc3ccc(Br)cc23)CC1	Cardio protect 53.1
Cc1ccc2nc(-c3ccc(F)cc3)c(Cc3ccccn3)n2c1	none (no result: beta cell repl)
CCCCc1cc(=O)oc2cc(OCC(=O)NC3CCN(Cc4ccccc4)CC3)ccc12	Myeloid diff MLP active
O=C(NN=Cc1ccc(N2CCOCC2)s1)c1ccc([N+](=O)[O-])cc1	Cardio protect 62.7
COc1cc(C=C2NC(=O)NC2=O)ccc1O	none (no result: beta cell repl)
O=[N+]([O-])c1cccc(S(=O)(=O)N2CCN(S(=O)(=O)N3CCCCCC3)CC2)c1	none
Cc1cccc[n+]1CC(=O)/C=C1\N(C)c2ccccc2C1(C)C	none
CCOC(=O)c1ccc(NC(=S)Nc2ccccn2)cc1	none
COc1cc(-c2cc(C(=O)N3CCN(c4ccccn4)CC3)c3ccccc3n2)cc(OC)c1OC	Cardio protect 64.6
CC(=O)c1ccc(NC(=O)c2cccs2)cc1	none
C=CCOC(=O)C1=C[C@H](c2cn(C(C)=O)c3ccccc23)C[C@H](OCc2ccc(CO)cc2)O1	Cardio protect 50.9
COc1cc(/C=C2\CC/C(=C\c3cc(OC)c(O)c(OC)c3)C2=O)cc(OC)c1O	Cardio protect 65.2 (no result: Myeloid diff MLP)
CCOc1ccc(-c2cc(C(=O)N3CCN(c4ccccn4)CC3)c3ccccc3n2)cc1	Myeloid diff MLP inconclusive
COc1ccccc1NC(=O)CS(=O)(=O)c1cn(CC(=O)N(C(C)C)C(C)C)c2ccccc12	none
COCc1cc(C)nc(OCC(=O)N/N=C/c2ccccc2O)c1C#N	none
COCCCNC(=O)Cn1nnc(-c2ccc(NC(=O)c3cccnc3)cc2)n1	none (no result: Myeloid diff MLP, ABCB6 inh 2, hiPSC survival, Cardio protect)
Cc1nn(Cc2ccccc2)c(C)c1C(=O)N1CCN(CC(=O)Nc2ccc(F)cc2)CC1	none
COc1ccc(CNC(=O)CN(Cc2ccc(Cl)cc2)S(=O)(=O)c2ccccc2)cc1	Myeloid diff MLP active
COc1ccc(N(Cc2cc3cccc(C)c3[nH]c2=O)S(=O)(=O)c2ccc(OC)cc2)cc1	Myeloid diff MLP active
COc1ccc(CCN2C(=O)N[C@@H](CCC(=O)O)C2=O)cc1	none
COCCN(C(=O)CSc1nc2ccc(Cl)cc2[nH]1)c1c(N)n(Cc2ccccc2)c(=O)[nH]c1=O	none
COc1ccc2c(C)cc(SCC(=O)N(C)C3CCS(=O)(=O)C3)nc2c1 (centres undefined)	Myeloid diff MLP active
COCCn1cnc2c(c1=O)c1nc3ccccc3nc1n2/N=C/c1cccc(OC)c1	Cardio protect 52
CN(C)c1ccc(N=Cc2ccco2)cc1	Myeloid diff MLP active
Cc1ccc(S(=O)(=O)N(C)c2ccc(C)c([N+](=O)[O-])c2)cc1	none
Cc1cc(C)cc(C(=O)Nc2ccc(NC(=O)c3cccs3)cc2)c1	Cardio protect 49
NC(=O)N/N=C\c1cc(Br)ccc1O	none
O=C(OCC(O)COC(=O)c1cccnc1)c1cccnc1	Myeloid diff MLP active
COc1cccc(NC(=O)CN(C)CC(=O)Nc2ccc(C)c([N+](=O)[O-])c2)c1	Myeloid diff MLP active
C=CCN(c1ccccc1Cl)S(=O)(=O)c1cccc(C(=O)OCC(=O)N(C)C2CCS(=O)(=O)C2)c1 (centres undefined)	ABCB6 inh 2 69.0
O=C(CCC(=O)N/N=C/c1cc(Cl)cc(Cl)c1O)NCc1ccccc1	Cardio protect 51.8

Screening results deposited in PubChem BioAssay by several laboratories.
